{"source": "PubChem BioAssay (NCI)", "note": "“And” between values parts separate entries of the source, which are not always exact repeats. Identical values can stand only once. This is part of a sample that, as a whole, favours compounds with a hit. Of some 83,000 tested, about 20% had one in any assay.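 The test compound was applied at a single concentration to cells in 96-well plates for 48 hours, and percent growth was recorded.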 Values without a mark were called inactive. The source made the active and inactive calls. How the source made its calls: active means growth percent below 10; inactive means the rest.", "data": [{"system": "HL-60(TB) leukemia", "test": "NCI-60 one-dose screen, 48 h (100 = growth as untreated, 0 = no growth, -100 = all killed)", "settings": "10 µM unless noted", "values": [{"compound": "CCOc1nc(-c2ccccc2)cc2c(O)c(C(=O)N/N=C/c3ccccc3O)[nH]c(=O)c12", "growth": "133%"}, {"compound": "Clc1ccc(C(Cn2ccnc2)OCc2ccsc2Cl)c(Cl)c1", "note": "(stereo not given)", "growth": "6.05% (active)"}, {"compound": "C=C(C)[C@@H]1CCC[C@]2(COS(=O)(=O)c3ccc(C)cc3)CC[C@]3(C)[C@@H](CC[C@@H]4[C@@]5(C)CCCNC(C)(C)[C@@H]5CC[C@]43C)[C@@H]12", "growth": "-35% (active)"}, {"compound": "CCOC(=O)/C=C/c1ccc(C(=O)OCC)[nH]1", "growth": "51.2%"}, {"compound": "C#CC[C@@H]1C[C@]2(C)[C@H]3CC=C4[C@H]5[C@@H](C)[C@H](C)CC[C@]5(C(=O)NCCCCN)CC[C@@]4(C)[C@]3(C)CC[C@H]2C(C)(C)[C@H]1OC(C)=O", "growth": "21.3%"}, {"compound": "Cc1[c-]onc1C.Cc1[c-]onc1C.[Ag].[Ag].[NH-]S(=O)(=O)c1ccc(N=Nc2cc(N=Nc3ccc(S([NH-])(=O)=O)cc3)c3c(NC(=O)C(Cl)Cl)cccc3c2OC(=O)C(Cl)Cl)cc1", "growth": "38.1%"}, {"compound": "Cn1cc(-c2cnc3ccc(NC(=O)Nc4ccc(F)c(Br)c4)cc3n2)cn1", "growth": "13.5%"}, {"compound": "C=CCCCOC1[C@H](OCc2ccccc2)C(OCc2ccccc2)C(OC)O[C@@H]1CNC(=O)c1cccc(I)c1", "note": "(stereo not given in full)", "growth": "55.1%"}, {"compound": "CC(C)C(NC(=O)CN)C(=O)O", "note": "(stereo not given)", "growth": "94.9% and 98.7%"}, {"compound": "CSc1nc(NCCO)c(C#N)c(-c2cccc(N)c2)n1", "growth": "96.1%"}, {"compound": "COc1cc(NCCCCCNC(C)C)c2ncccc2c1", "growth": "104% and 58.4%"}, {"compound": "Oc1c(C(Nc2cccc3ccccc23)c2ccccc2)ccc2cccnc12", "note": "(stereo not given)", "growth": "-37.4% (active)"}, {"compound": "O=C(Nc1ccccc1S)c1ccccc1", "growth": "105%"}, {"compound": "CCCCCCCCn1ccc2cc(NC(=O)CN3CCN(c4nc(C)cc(Cl)n4)CC3)ccc21", "growth": "91.1%"}, {"compound": "Fc1ccc(CNc2c3ccccc3nc3ccccc23)c(F)c1", "growth": "58.3%"}, {"compound": "C[C@H]1[C@H](C)CC[C@]2(CO)CC[C@]3(C)C(=CC[C@@H]4[C@@]5(C)CCCNC(C)(C)[C@@H]5CC[C@]43C)[C@H]12", "growth": "-55% (active)"}, {"compound": "O=S(=O)(O)C1(O)CCCCC1", "growth": "87.6%"}, {"compound": "COC(=O)[C@]12CC[C@@H](C)[C@H](C)[C@@H]1C1=CC[C@@H]3[C@@]4(C)C/C(=N\\O)[C@H](O)[C@@]5(C)COC(=C45)C[C@@]3(C)[C@]1(C)CC2", "growth": "-59.8% (active)"}, {"compound": "COc1ccc(/C(=N/O)c2cc(F)c(F)c(OC)c2F)cc1O", "growth": "-5.23% (active)"}, {"compound": "COc1cc(C2CC(c3cccc(Nc4ccnc5cc(Cl)ccc45)c3)=NN2C=O)cc(OC)c1OC", "note": "(stereo not given)", "growth": "-7.92% (active)"}, {"compound": "CC[C@@H](C)/C=C(C)/C=C/C(O)=C1\\C(=O)N[C@@H](Cc2ccc(OC(=O)[C@@](OC)(c3ccccc3)C(F)(F)F)cc2)C1=O", "growth": "8.34% (active)"}, {"compound": "O=C(O)C(O)c1ccccc1", "note": "(stereo not given)", "growth": "97.3%"}, {"compound": "C[C@H]1[C@H](C)CC[C@]2(C(=O)Nc3ccc4ncccc4c3)CC[C@]3(C)C(=CC[C@@H]4[C@@]5(C)CCCNC(C)(C)[C@@H]5CC[C@]43C)[C@H]12", "growth": "-45.2% (active)"}, {"compound": "COc1ccc(/C=C/C(=O)c2cccc(NS(C)(=O)=O)c2)cc1", "growth": "79.6%"}, {"compound": "Cn1c(=O)c2c(nc(NC3=NS(=O)(=O)c4ccccc43)n2CC(=O)N2CCc3ccccc32)n(C)c1=O", "growth": "111%"}, {"compound": "O=C1Nc2ccccc2/C1=C\\c1c(-c2ccc(F)cc2)nc2ccccn12", "growth": "70.3%"}, {"compound": "Cc1ccc(S(=O)(=O)Oc2ccc([N+](=O)[O-])cc2[N+](=O)[O-])cc1", "growth": "47.9%"}, {"compound": "C=CCSc1nc2ccccc2cc1/C=N/O", "growth": "92.1%"}, {"compound": "CCOc1ccc2sc(NS(=O)(=O)c3ccc(N)cc3)nc2c1", "growth": "94.7%"}, {"compound": "NC(Cc1ccc(O)cc1)C(=O)N/N=C/c1ccccc1O", "note": "(stereo not given)", "growth": "93.7%"}, {"compound": "N#CC1=C(Nc2ccccc2Cl)SC(c2ccccc2O)NC1=O", "note": "(stereo not given)", "growth": "93.1%"}, {"compound": "COc1ccc2nc3ccccc3c(NCCNCCO)c2c1", "growth": "6.15% (active)"}, {"compound": "CCN(CC)CCOc1ccc2c(c1)C(=O)c1cc(OCCN(CC)CC)ccc1-2", "growth": "94.2% and 36.5%"}, {"compound": "COc1ccc2c(c1)/C(=C1/S/C(=N/c3nnc(C)s3)NC1=O)C(=O)N2Cc1ccc(Br)cc1", "growth": "32.5%"}, {"compound": "COc1ccc(SC2c3cc(OC)c(OC)cc3Oc3nc(N)c(C#N)c(N)c32)cc1", "note": "(stereo not given)", "growth": "-51.5% (active)"}]}]}
